Experimental data reported in PubChem BioAssay AID485273 (Sanford-Burnham Center for Chemical Genomics, 2010).
Among all 330,000 compounds or so, about 1,500 (0.45%) were called active. The sample holds actives, similar compounds and a random draw of the others, so the mix is not that of the screen. No stated cut-off is given here; in the data, active means inhibition above about 45% (passing the limit was not always enough); inconclusive means no clear call, values can overlap the other calls.

biological target: Ubiquitin-conjugating enzyme E2 N (Homo sapiens) (UniProt P61088); test: UBC13 polyubiquitin chain formation inhibitors, primary screen, biochemical, TR-FRET, uHTS (AID 485273); details: at 20 µM, stronger effect = higher value
Sequence (P61088 whole entry, looked up): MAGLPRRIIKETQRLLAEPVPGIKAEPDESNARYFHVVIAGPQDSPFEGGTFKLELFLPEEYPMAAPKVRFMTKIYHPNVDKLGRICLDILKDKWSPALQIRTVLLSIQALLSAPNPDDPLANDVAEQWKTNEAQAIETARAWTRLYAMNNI

inhibition, active:
Cc1ccc(NC2=C(Cl)C(=O)OC2OC(=O)c2ccccc2C)cc1 (stereo unspecified) 53.9%
CCCC[C@@H]1CN=C(N)N1CCc1cc(C(F)(F)F)cc(C(F)(F)F)c1 66.9%
C#CCOCCOCCOCCNc1nc(N2CCN(C(=O)C([C@@H](C)O)n3cc([C@@H](N)CCCCN)nn3)CC2)nc(N2CCN(C(=O)[C@H](CCCCN)n3cc(CN)nn3)CC2)n1 (stereo partly specified) 107%
C#CCOCCOCCOCCNc1nc(N2CCN(C(=O)[C@H](CCCCN)n3cc([C@@H](N)C(C)CC)nn3)CC2)nc(N2CCN(C(=O)[C@H](Cc3ccc(O)cc3)n3cc([C@@H](N)C(C)CC)nn3)CC2)n1 (stereo partly specified) 95.9%
CCN(CC)CCNC(=O)c1ccc(NC(=O)c2cc(-c3ccncc3)nc3ccccc23)cc1 89.7%
CN(C)CCCN(C(=O)c1ccc(S(=O)(=O)N2CCCCCC2)cc1)c1nc2ccc(Br)cc2s1 67%
CN1CCC(CN)(N2CCN(c3ccccc3)CC2)CC1 57.8%
CC(=O)NC(=S)NNC(=O)c1ccc(Br)cc1 79.4%
CCC(C(=O)NC1CCCC1)N(C(=O)c1snc(C(N)=O)c1N)c1ccc2c(c1)OCCO2 (stereo unspecified) 86.7%
C#CCOCCOCCOCCNc1nc(N2CCN(C(=O)C(Cc3ccc(O)cc3)n3cc(C(N)CC(C)C)nn3)CC2)nc(N2CCN(C(=O)C(Cc3ccc(O)cc3)n3cc(C(N)C(C)CC)nn3)CC2)n1 (stereo unspecified) 45.5%
OCCNc1nc(Nc2ccc(Cl)c(Cl)c2)nc2ccccc12 68.2%
C#CCOCCOCCOCCNc1nc(N2CCN(C(=O)CCCCCCCCCCNC(=O)[C@H](CCCCN)n3cc(C)nn3)CC2)nc(N2CCN(C(=O)CCCCCCCCCCNC(=O)[C@H](CO)n3cc(CCCSC)nn3)CC2)n1 121%
NC(N)=Nc1nc(-c2ccccc2)c2cc(Cl)ccc2n1 51.4%
O=c1cc(CO)oc(C(Nc2cccc([N+](=O)[O-])c2)c2ccccn2)c1O (stereo unspecified) 94.8%
C#CCOCCOCCOCCNc1nc(N2CCN(C(=O)CCCCCCCCCCNC(=O)[C@H]([C@@H](C)CC)n3cc(CCCCN=C(N)N)nn3)CC2)nc(N2CCN(C(=O)CCCCCCCCCCNC(=O)[C@H](CO)n3cc(CCCSC)nn3)CC2)n1 121%
COc1ccc(C(CNC(=O)c2ccc(S(=O)(=O)Nc3ccccc3F)cc2)N(C)C)cc1 (stereo unspecified) 94.8%

inhibition, inactive:
O=C(Nn1cnnc1)c1cc(Cl)ccc1Cl -7.5%
O=C(CN1C(=O)CCC1=O)Nc1ccc(S(=O)(=O)N2CCOCC2)cc1 0.4%
CCN(CC(=O)Nc1cc(Cl)ccc1C)C(=O)CSCc1ccc(C)cc1 0.3%
CN(C)/C=C/c1c(C#N)c(=O)ncn1Cc1ccccc1 -4.7%
CCN(CC)CCC(c1ccc2c(c1)OCO2)c1c(OC)cc(OC)c2c(-c3ccccc3)cc(=O)oc12 (stereo unspecified) 32.1%
O=C1C(=O)N(c2ccccc2)c2ccccc21 -10.7%
CCCCC(=O)Nc1ccc(C(=O)Nc2cc(C(F)(F)F)ccc2Cl)cc1 -15%
C#CCOCCOCCOCCNc1nc(N2CCN(C(=O)[C@H](CCCN=C(N)N)n3cc(C(N)[C@@H](C)CC)nn3)CC2)nc(N2CCN(C(=O)[C@H](CO)n3cc([C@@H](N)C(C)C)nn3)CC2)n1 (stereo partly specified) 33.1%
COc1ccc(C=C(C#N)C#N)c(CSc2ccccn2)c1 3.1%
CC(C)OCCCNC(=O)CN1C(=O)/C(=C/c2ccccc2F)Oc2ccccc21 1%
COc1cccc(OC)c1C(=O)Nc1ccc2c(c1)n(C)c(=O)n2C 1.6%
Cc1ccccc1-n1cc(CNC(=O)C2CCC(=O)N(C3CC3)C2)cn1 (stereo unspecified) 8.4%
C=CCNC(=O)/C(=C\c1cccc([N+](=O)[O-])c1)NC(=O)c1ccccc1 5.9%
Cc1ccc2nc(Nc3ccccc3O)nc(-c3ccccc3)c2c1 0.7%
COc1ccc(-c2sc3ccc(OC)cc3c2C#Cc2ccccn2)cc1 29.9%
C=CCNCCCCOc1ccccc1 9.8%
C#CCOCCOCCOCCNc1nc(N2CCN(C(=O)[C@H](CCC(=O)O)n3cc(C(N)CO)nn3)CC2)nc(N2CCN(C(=O)[C@H](CCCCN)n3cc(C(N)CC(C)C)nn3)CC2)n1 (stereo partly specified) -3.6%
O=C(NCCCN1CCOCC1)c1ccc2c(c1)N(Cc1cccc(F)c1)C(=O)c1ccccc1S2 13.3%
CCOC(=O)C1(CCOc2ccccc2)CCN(Cc2cc(OC)c(O)cc2Cl)CC1 12%
Cc1cccc(Nc2nc(NCCO)nc(N3CCCC3)n2)c1 11.1%
C=CCSC1=C(C#N)C(c2cc(Br)c(O)c(OC)c2)CC(=O)N1 (stereo unspecified) 1.6%
CNc1nccc(-c2ccc(Cl)cc2)c1C#N 9.5%
CNC(=O)c1sc(Nc2ccc(OCc3ccccc3)cc2)nc1C 6.9%
Cn1c(C(=O)NCCc2ccsc2)cc2c(=O)n(C)c3ccccc3c21 20.8%
COc1cc(CNCc2ccc(OC)c3ccccc23)cc(OC)c1OC 5.5%
O=C(Nc1ccc(S(=O)(=O)Nc2nccs2)cc1)c1cc(-c2ccncc2)nc2ccccc12 -11.2%
CC1(C)CC(=O)c2sc(N)nc2C1 -5.4%
COc1ccc2sc(N(CCCN(C)C)C(=O)c3ccc(S(=O)(=O)N(C)C4CCCCC4)cc3)nc2c1 15.5%
COC(=O)c1ccc(CSc2ccc3nnc(-c4ccccc4)n3n2)o1 14.2%
CCc1ccc2nc(N(CCCN(C)C)C(=O)c3ccc4c(c3)OCCO4)sc2c1 21.3%
O=C(Nc1ccc(F)cc1)C(=O)c1cn(CC(=O)N2CCOCC2)c2ccccc12 -4.6%
CCOCCCNS(=O)(=O)Cc1ccccc1 -13.7%
O=C(NCC(c1cccs1)N1CCOCC1)c1cc(-c2ccccn2)nc2ccccc12 (stereo unspecified) 1.9%
CCOCCCNC(=O)C(=O)NCCCOCC -2.5%
O=C(NCC(=O)N(Cc1cccs1)C(C(=O)NC1CCCCC1)c1ccco1)c1cccs1 (stereo unspecified) -5.1%
CC(Oc1ccccc1)C(=O)Nc1oc(-c2ccco2)c(-c2ccco2)c1C#N (stereo unspecified) -15.8%
C#CCOCCOCCOCCNc1nc(N2CCN(C(=O)[C@H](Cc3ccc(O)cc3)n3cc(C(N)CC(C)C)nn3)CC2)nc(N2CCN(C(=O)[C@H](CCC(=O)O)n3cc(C(N)[C@H](C)CC)nn3)CC2)n1 (stereo partly specified) -7.8%
CN(C)CCCN(C(=O)c1ccc(S(=O)(=O)N2CCCc3ccccc32)cc1)c1nc2ccc(F)cc2s1 37.2%
COCc1cc(=O)[nH]c2cc(NC(=O)C(F)(F)F)c(C)cc12 8.5%
C#CCOCCOCCOCCNc1nc(N2CCN(C(=O)[C@H](CCCCN)n3cc(CCC(=O)O)nn3)CC2)nc(N2CCN(C(=O)[C@H](CCCCN)n3cc(CC(C)O)nn3)CC2)n1 (stereo partly specified) 2%
O=C(COC(=O)Cn1cnc2ccccc2c1=O)NCC12CC3CC(CC(C3)C1)C2 17.4%
COc1cccc(OCc2cc(/C=N/NC(=O)c3nc(Cl)c(Cl)c(N)c3Cl)ccc2OC)c1 -21.4%
O=C(Nc1cccnc1Oc1ncnc2cc(Cl)ccc12)c1ccc(F)cc1 2.8%
COc1ccccc1C(=O)Nc1ccc(Nc2ccccc2)cc1 7.8%
CCN(CC(=O)NCc1cccs1)C(=O)c1ccccc1F -3.4%
O=C(CCc1c[nH]c2ccccc12)NCCOc1ccccc1 -4.4%
CCCCn1c(N)c(N(CCOC)C(=O)c2cccc(OCc3ccccc3)c2)c(=O)[nH]c1=O 0.1%
CCc1c(C)nc(SCC(=O)NC2CCCC2)[nH]c1=O -1.8%
Cc1nnc(SC(C)C(=O)Nc2ccc(S(=O)(=O)NC3CCCCC3)cc2)s1 (stereo unspecified) -0.1%
Cc1cccc(C)c1OCC(O)CN1CCCCC1 (stereo unspecified) 11.2%
COc1ccccc1N(C)S(=O)(=O)c1ccc(Cl)c(C(=O)N2CCC(C(N)=O)CC2)c1 1.7%
O=C(Nc1ccc([N+](=O)[O-])cc1)OCCc1ccccn1 -7.9%
CCCCCN(C(=O)CCC(=O)OCC(=O)NCc1ccc(OC)cc1)c1c(N)n(CCCC)c(=O)[nH]c1=O 2.5%
NC1=NC[C@@H](Cc2ccc(O)cc2)N1CC1CCCCC1 17.3%
O=C(NCC(=O)N(c1ccccc1)C(C(=O)NCC1CCCO1)c1ccccc1)c1cccs1 (stereo unspecified) -2.5%
COc1ccc2c(CC(=O)NNC(=O)c3ccccc3F)coc2c1 7.9%
CC(CC(=O)N1CCN(c2ccccc2)CC1)c1ccccc1 (stereo unspecified) 9.2%
CC(C)(C)c1nnc(N/N=C/c2ccc(O)cc2)n(N)c1=O -10.3%
O=S(=O)(NC1CCCC1)c1ccc(-n2cnnn2)cc1 0.2%
COc1ccc(-n2nnnc2CNC(=O)c2ccc3ccccc3c2)cc1 -2.4%
O=C(Nc1nnc(-c2ccccc2)o1)c1cc(-c2cccs2)nc2ccccc12 -31.4%
O=C(NNC(=S)Nc1ccccc1)c1cccc(S(=O)(=O)N2CCOCC2)c1 -21.6%
O=C1CCNCCN1[C@H](CO)Cc1ccccc1 -4.8%
CCN(CC)S(=O)(=O)c1ccc(NC(=O)c2cccnc2Cl)c(NC(=O)c2cccnc2Cl)c1 -5.6%
CN(C(=O)COC(=O)c1cc(=O)[nH]c2ccccc12)C1CCCCC1 5.6%
